Reference: PubChem BioAssay

Experiment: compound effects on differentiated 3T3-L1 adipocyte viability – cell-based, 3T3-L1 adipocytes, calcein-AM fluorescence, 48 h, basal, profiling panel (AID 1163); also: test concentration not given here
Conditions: 3T3-L1 adipocytes viability, higher = more signal

| SMILES | z-score |
| --- | --- |
| CO[C@@H]1COC(=O)CC=C[C@H](C)[C@H](OC)COC(=O)[C@H](C)NC(=O)CC=C[C@H]1C | 0.256 |
| CC(CCC(=O)OC[C@H]1O[C@H](C#Cc2ccccc2)C=C[C@@H]1Oc1ccc(C)cc1)=NO[C@H](C)c1cn([C@H](CO)Cc2ccccc2)nn1 | -0.643 |
| CCOC(=O)[C@H](Cc1ccccc1)NC(=O)CCC1CC(OC(=O)NCc2cccc3ccccc23)CC2(CCCC(COC(=O)NCC(c3ccccc3)c3ccccc3)O2)O1 (stereo not given in full) | -0.0155 |
| CC(C)=CCCC(C)=CCON=C1C[C@@H](O)[C@@H](O)[C@@H]2[C@@H]3C(=O)N(C[C@@H]4CCCO4)C(=O)[C@@H]3CC[C@H]12 | -0.789 |
| COC(=O)[C@H]1O[C@@H](c2c(OC)c(OC)c(C)c(OC)c2OC)[C@H](C)[C@@H](O)[C@H]1C | -0.302 |
| COc1ccc(O[C@H]2C=C[C@@H](c3ccccc3)O[C@@H]2COC(=O)CCC(C)=NOC[C@@H](O)[C@H]2O[C@@H]3OC(C)(C)O[C@@H]3[C@H]2O)cc1 | -0.519 |
| CCOC(=O)[C@H](CC(C)C)NC(=O)CCC1CC(OC(=O)NCCc2ccc(F)cc2)CC2(CCCC(COC(=O)NCC3CCCCC3)O2)O1 (stereo not given in full) | 0.0504 |
| CC(C)=CCCC(C)=CCON=C1C[C@@H](O)[C@@H](O)[C@@H]2[C@@H]3C(=O)N(C4CCCCC4)C(=O)[C@@H]3CC[C@@H]12 | -0.345 |
| COC(=O)CC=C[C@@H](C)[C@@H](C=NOC[C@H]1O[C@H](c2ccccc2)C=C[C@@H]1Oc1ccc(OC)cc1)NS(=O)(=O)c1ccc(C)cc1 | -0.486 |
| CCc1cc2c(nc1CC)CCN(CCC(C)=NO[C@H](C)c1cn([C@@H]3COC[C@H]3O)nn1)C2 | -0.744 |
| CCOC(=O)NN=C1C[C@@H](O)[C@@H](O)[C@@H]2[C@@H]3C(=O)N(Cc4ccc5c(c4)OCO5)C(=O)[C@@H]3CC[C@H]12 | -0.132 |
| CO[C@H]1COC(=O)CC=C[C@H](C)[C@@H](OC)COC(=O)[C@@H](C)NC(=O)CC=C[C@@H]1C | 0.0797 |
| CO[C@@H]1COC(=O)CC=C[C@@H](C)[C@@H]2C=C[C@H](O)[C@@H](COC(=O)CC=C[C@H]1C)O2 | 0.392 |
| CCOC(=O)[C@H](CC(C)C)NC(=O)CCC1CC(OC(=O)NCCc2ccc(F)cc2)CC2(CCCC(COC(=O)NCCc3ccccc3OC)O2)O1 (stereo not given in full) | -0.227 |
| CCCNC(=O)OC[C@H]1O[C@H](CCON=C(C)CCN2CCCc3nc(C)c(C)cc32)C=C[C@@H]1Oc1ccc(OC)cc1 | 1.43 |
| CCC(=O)[C@@]1(O)C(=O)N2C(=C3C(=O)OCC[C@@H]31)N(Cc1ccccc1)C(C)=C(C(=O)OC)[C@H]2c1ccccc1 | -1.09 |
| CC(C)(C)N1C(=O)[C@H]2[C@H]3[C@H](O)C=CC(=O)[C@@H]3CC[C@H]2C1=O | 0.815 |
| CC(CCN1CCCc2nc(C)c(C)cc21)=NO[C@@H](C)c1cc(-c2c(C)cc(C)cc2C)no1 | -0.0581 |
| C[C@H](ON=C1[C@H]2CCn3c(=O)n(-c4ccccc4)c(=O)n3[C@H]2[C@H](O)[C@@H]2O[C@H]12)c1cn([C@H](CO)Cc2ccccc2)nn1 | -0.443 |
| CCN1C(=O)[C@H]2[C@H]3[C@H](O)[C@H](O)CC(=O)[C@H]3CC[C@H]2C1=O | 0.015 |
| C#CCCCON=C1C[C@@H](O)[C@@H](O)[C@@H]2[C@@H]3C(=O)N(c4ccc(F)cc4F)C(=O)[C@@H]3CC[C@H]12 | -0.0377 |
| O=C(NN=C1C[C@@H](O)[C@@H](O)[C@@H]2[C@@H]3C(=O)N(C4CCCCC4)C(=O)[C@@H]3CC[C@@H]12)OCc1ccccc1 | 0.487 |
| CC(CCN1CCCCc2nc(C)c(C)cc21)=NOC[C@@H](O)COCc1ccco1 | 0.0279 |
| C=CC1=C[C@H](O)[C@@H]2O[C@@H]2C12OCCCO2 | -0.564 |
| CON=C1[C@H]2CCn3c(=O)n(-c4ccccc4)c(=O)n3[C@H]2[C@H](O)[C@@H]2O[C@H]12 | 0.384 |
